Screening results as filed in PubChem BioAssay.
HTT cytoprotect: protects HTT-Q103 PC12 cells, measured by ATP; PC12 HTT-Q103 induced, cytoprotection, ATP luminescence, 40 h; Potency, µM (highest dose often 56.4 µM), for the others: cytoprotection (ATP increase), most hits filed as activators; 0.14% of 230,000 active; AID 1471; note: potency is the fitted concentration of half-maximal effect; % of control where 0% means no effect; nearly all actives have a fitted effect of over 45% in size
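ATP quantification (ATPlite) reports survival of PC12 cells in which tebufenozide, 100 nM final, switches on Htt exon 1 with 103 glutamines linked to GFP; compounds are titrated.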
HTT aggregate: inhibitors of mutant huntingtin aggregate formation in PC12 cells | PC12 HttQ103-GFP aggregates, Acumen cytometry, 40 h | Potency, µM (series often up to 46.1 µM), for inactives: at the top dose activity change, negative = inhibition, usual class: inhibitors | 1.1% of 220,000 active | AID 1688; note: potency is the fitted concentration of half-maximal effect; % is set by controls: 0 for no effect and ±100 for the full control effect; nearly all actives have a fitted effect of over 60% in size
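Multiplexed with ATP-based cell death, this channel scores GFP aggregates in PC12 cells expressing inducible HTTex1-Q103-GFP. Induction used 100 nM tebufenozide; compounds were tested in concentration series.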
PNC inhibitor: blocks assembly of the perinucleolar compartment; activity change (PNC), negative = inhibition, % at 10 µM; PC3M PTB-GFP, PNC prevalence imaging, 16 h; stronger effect = lower value; 3.1% of 140,000 active;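 active = readout at or below -70, meaning at least 70% loss of cells showing the perinucleolar compartment, a nuclear body marking cancer cells; inconclusive = readout between -30 and a set limit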;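 note: plate controls were DMSO wells for no effect and camptothecin positive control wells for full effect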
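Read-out is percentage of cells bearing a perinucleolar compartment, from automated 20x imaging of fixed, Hoechst-stained PC3M PTB-GFP cells. Cells were seeded 4 h, then exposed 16 h to compound (23 nl of library stock) in duplicate plates.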
* = called active by the depositor; ? = inconclusive; / = not tested or not shown; ! = a repeat was not active; [ ] = dose if it differs, or a comment. The sample as a whole holds a higher share of hits than the screen did. Unless noted, calls come from the whole dose curve; as a rule, active = well fitted curve in the direction sought with a large enough effect; inconclusive = small, poorly fitted or top-dose-only effect, or another doubt; inactive = no such curve, though single readings can be large; an effect the other way counts as inactive or inconclusive.

SMILES	HTT cytoprotect	HTT aggregate	PNC inhibitor
Cc1ccc(-c2cc3nc(C)cc(NCc4ccco4)n3n2)cc1	-96.5%[10 µM]	-2.5%	-104.1*
CCOc1ccc2nc(NC(=O)c3cnc(C)cn3)sc2c1	-17.8%[10 µM]	-31.2%	21.8
COC(=O)C1C/C(=N\NS(=O)(=O)c2ccc(C)cc2)c2sccc2C1 (centres undefined)	36.8%[10 µM]	-6.8%	?
Cn1c(=O)c2c(nc(NCCc3ccccc3)n2CC(=O)NCCc2ccccc2)n(C)c1=O	6.8%[10 µM]	13.9%	?
CCCCC1OC2(C)OC(=N)C1(C#N)C(C#N)(C#N)C2c1ccccc1 (centres undefined)	1.7%[10 µM]	-5.0%	25.4
CCn1c(SCC(=O)N2CCN(c3ccccc3)CC2)nnc1-c1ccncc1	-11.9%[10 µM]	-32.7%	-100.0*
Cc1ccc(C)c(C(=N)c2ccccc2Cc2ccccc2)c1	9.9%[10 µM]	/	/
COC(=O)c1ccc(/C=C(\C#N)C(=O)NC(C)c2ccccc2)cc1 (centres undefined)	-15.5%[10 µM]	?	-99.9*
CCOC(=O)c1oc2ccccc2c1CN1CCN(c2ccccc2)CC1	16.5%	?	?
COc1ccc(S(=O)(=O)N2CCNCC2)cc1OC	-21.8%	17.3%	/
CN1CCN(c2nc(N3CCN(c4ccccc4)CC3)ncc2F)CC1	-2.8%	-1.6%	0.4
O=C(COc1ccc(Cl)cc1)NCc1nnc2c3ccccc3c(-c3ccccc3)nn12	11.5%[10 µM]	18.2%	-108.5*
N#CCc1ccc(Oc2ncc(C(F)(F)F)cc2Cl)cc1	-67.9%	14.8%	/
O=C(Cc1ccccc1)NC(NNc1ccccc1)(C(F)(F)F)C(F)(F)F	2.1%[10 µM]	-18.6%	-19.3
CCCn1c(SCC(=O)NC2CCCCC2)nnc1-c1ccncc1	2.0%[10 µM]	-7.6%	-22.0
O=c1[nH]c(=O)n([C@H]2C[C@H](O)[C@@H](CO)O2)cc1Br	3.55µM*!	37.5%	/
Brc1ccc(C=Nc2ccc(Nc3ccccc3)cc2)s1	25.3%[10 µM]	-20.9%	-6.6
CSc1nncc(=O)[nH]1	-24.9%	-21.4%	41.0
Cc1nc(NCc2ccccc2)c2nc(-c3ccccc3)n(CCCN3CCCCC3C)c2n1 (centres undefined)	-56.5%	/	/
COc1ccc(C(=O)OCCN2CCOCC2)cc1	30.1%[10 µM]	0.7%	-100.0*
COCCOC(=O)c1sc2nc[nH]c(=O)c2c1C	-19.1%	?	/
COC(=O)c1ccc(NC(=O)C23CC4CC(C2)CC(n2cncn2)(C4)C3)cc1	/	?	30.1
Cc1ccccc1-c1cc(C(=O)Nc2sc(C)c(C)c2C(N)=O)c2ccccc2n1	-54.8%	?	-0.2
CN(CCNC(=O)c1cn(C)c2ccc(S(=O)(=O)N3CCCC3)cc2c1=O)CCc1ccccc1	-21.5%	14.4%	?
CN(c1ccc(C(=O)NCc2ccncc2)cc1)S(C)(=O)=O	12.8%[1.9 µM]	-25.4%	0.7
SMILES	HTT cytoprotect	HTT aggregate	PNC inhibitor
CCCCC(=O)/C=C/n1c(=S)oc2ccccc21	9.9%[10 µM]	?	-116.4*
O=C(CSCc1cnn(-c2ccccc2)c1-n1cccc1)NCc1ccc2c(c1)OCO2	23.6%[10 µM]	-31.3%	-100.0*
CC(=O)Nc1ccc(NC(=O)CN(c2cc(Cl)ccc2Cl)S(C)(=O)=O)cc1	-6.9%	31.6µM*	/
O=C1/C(=C/c2ccccn2)SC(=S)N1CCc1ccccc1	26.9%[10 µM]	3.8%[9.22 µM]	/
Cc1ccccc1NC(=O)c1ccc(CN(c2ccccc2)S(=O)(=O)c2ccccc2)cc1	29.7%[10 µM]	-11.2%	-134.0*
COCCn1nnnc1C(c1ccccn1)N1CCN(c2cccc(C)c2C)CC1 (centres undefined)	15.7%[10 µM]	-26.4%	?
CCOC(=O)c1sc(NC(=O)CSc2nc(C)cc(-c3ccccc3)n2)c(C#N)c1C	13.2%[10 µM]	10.9%	-11.7
O=S(=O)(NNc1ccc(Cl)nn1)c1ccc(F)cc1	6.3%[10 µM]	?	-87.9*
O=C(CNC(=O)c1cccs1)NCC(=O)OCc1c(Cl)cccc1Cl	-17.8%	6.8%	81.5
CC1(C)Cc2nc3sc4c(SCC(=O)NCc5ccccc5)ncnc4c3cc2CO1	-119.1%	34.2%	-112.1*
COc1ccc(-c2cn(-c3ccc(OC)cc3)c3[n+]2-c2ccccc2CC3)cc1	-50.4%[10 µM]	?	-96.2*
CN1CCN(NC(=O)c2cn(-c3ccccc3)nc2-c2cccc(Br)c2)CC1	-25.2%	1.9%	/
Cc1cc(NC(=O)CSCc2ccccc2)no1	/	11.3%	/
Cc1nc2c(C(=O)NCCC3=CCCCC3)c[nH]n2c(=O)c1Cl	0.6%	?	17.3
COn1c(C)c(C(C)=O)c2c3no[n+]([O-])c3ccc21	-11.8%	-24.7%	55.4
COc1ccc(C)cc1NC(=O)CN(c1ccccc1F)S(C)(=O)=O	-15.7%	23.4%	-3.2
Brc1ccc(-c2nc(N/N=C/c3cccnc3)c3ccccc3n2)cc1	-90.6%	10µM*	4.3
Cc1noc(C)c1CN1C(=O)NC(Cc2ccccc2)(Cc2ccccc2)C1=O	6.6%	25.6%	-106.9*
CC(=O)Oc1ccc2c(c1)Oc1cc(OC(C)=O)ccc1C21OC(=O)c2ccccc21	14.1%[10 µM]	0.316µM*	-100.0*
CC(C)(C)NC(=O)CCN(/N=C/c1ccc([N+](=O)[O-])o1)C1=NS(=O)(=O)c2ccccc21	8.2%[10 µM]	?	51.0
Cc1cccc(NC(=S)NNC(=O)c2ccc(Br)o2)c1	-0.7%	-15.6%	-8.1
COc1ccc(C2CC(c3ccc4ccccc4c3)=NN2C(=O)CNC2CCCCC2)cc1 (centres undefined)	-20.0%	-5.8%	/
O=C1CC(SC(=Nc2ccccc2)Nc2ccccc2)C(=O)N1c1ccc(Cl)c(Cl)c1 (centres undefined)	/	27.4%	43.7
Cc1c(CCC(=O)O)c(=O)oc2cc3occ(-c4ccc(F)cc4)c3cc12	-26.3%[0.074 µM]	11.1%	?
COc1ccc2cc(/C=N/NC(=O)c3c(Cl)cnn3C)c(Cl)nc2c1	/	1.4%	-85.6*
SMILES	HTT cytoprotect	HTT aggregate	PNC inhibitor
Cc1cccc(C(=O)N2CCN(c3ccc(C(F)(F)F)cn3)CC2)c1C	-3.4%	15.8µM*	-22.1
CCn1cc(C(=O)O)c(=O)c2cnc(N3CCN(C(=S)NC(=O)c4ccc(Br)cc4)CC3)nc21	5.5%[10 µM]	-6.0%[9.22 µM]	/
O=C(Cc1ccc(-n2cccc2)cc1)NCc1cccs1	-2.2%	0.9%	-106.0*
CC(=O)c1c(C)[nH]c(C(=O)OCc2ccccc2)c1C	23.1%[10 µM]	-10.8%	69.1
Cc1noc(C)c1COc1ccc(CC(=O)NCc2ccccc2)cc1	/	-9.2%	/
Cc1cc(C(=O)CN2C(=O)NC3(CCCc4sccc43)C2=O)c(C)n1-c1ccccc1 (centres undefined)	/	22.4µM*	-2.7
Cc1cc(Br)ccc1OCC(=O)N(Cc1nc(-c2ccccc2)no1)C(C)C	8.8%[10 µM]	-31.5%	-9.6
COc1ccc(/C=C/C(=O)c2c(C)nc3ccccn23)cc1	-42.8%	-22.3%	97.1
CC(=O)/C(C#N)=C1\NC(=O)C(Cc2ccc(F)cc2)S1 (centres undefined)	-23.6%[10 µM]	14.0%[9.22 µM]	/
Nc1c(C(=O)Nc2ccc(S(=O)(=O)N3CCCC3)cc2)sc2nc3cc4c(cc3cc12)CCC4	-20.6%[10 µM]	14.1µM*	71.5
CN(C1CCS(=O)(=O)C1)S(=O)C12CC3CC(CC(C3)C1)C2 (centres undefined)	-16.1%[10 µM]	15.3%	-100.0*
Cc1cc(NC(=O)CO/N=C/c2ccc3c(c2)OCO3)ccc1Br	8.0%[10 µM]	7.5%	/
O=C(N/N=C/c1ccc[nH]1)c1ccc2c(c1)OCO2	-67.4%	14.4%	/
O=C(NNC(=S)NCc1ccccc1)c1ccccc1OC(F)F	/	-2.8%	?
CCOC(=O)CCc1nn(C)c(=O)c2ccccc12	-18.7%[10 µM]	-17.1%	3.0
O=S(=O)(c1ccc(Oc2ccc(S(=O)(=O)N3CCOCC3)cc2)cc1)N1CCOCC1	-9.2%	-25.0%	-8.0
CCN(CCCNC(=O)c1c(C)cc(=O)oc1C)c1ccccc1	25.9%[10 µM]	26.2%	?
